# Laboratory results as given in PubChem BioAssay (EPA / NIEHS).
# Results filed as inconclusive are left out. Activity calls are given as the source filed them. Rule for the calls, unless noted: active = hit-call score of the fitted dose curve at least 0.9, where 1 is the maximum; inactive = score below 0.9.
# Assays:
# [1] = read-out: Intercellular Adhesion Molecule 1 (ICAM1), ICAM1 (gene 3383); test: BSK_3C_ICAM1: BioMAP Diversity Plus: 3C Assay for Intercellular Adhesion Molecule 1 (ICAM1) Biomarker Activity (AID 2283003); conditions: primary human endothelial cells (HUVEC); actives raise or lower the signal
# In short: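 HUVEC primary cells stimulated under 3C conditions; ICAM1 measured by ELISA 24 h after compound dosing. Curves fitted bidirectionally against the DMSO baseline. Overt cytotoxicity checked by SRB staining of parallel cultures.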
# [2] = BSK_3C_Proliferation: Cell Proliferation Assessment in the BioMAP Diversity Plus: 3C Assay (AID 2283006); conditions: primary human endothelial cells (HUVEC);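 for AC50: potency may reflect either rise or fall in cell number versus DMSO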
# In short: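 Subconfluent HUVEC (3C system) cultured with chemical; relative cell number read at 48 h by sulforhodamine B total-protein staining (0.1% SRB after 10% TCA fixation, 560 nm). Bidirectional fit relative to DMSO.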
# [3] = target: Peroxisome proliferator-activated receptor gamma (Homo sapiens) (UniProt P37231); test: ATG_PPARg_TRANS: Attagene TRANS-FACTORIAL HepG2 Assay for human Peroxisome Proliferator-activated Receptor-gamma (PPARg) (AID 2283007; active = hit-call score of the fitted dose curve at least 0.9, where 1 is the maximum)
# In short: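 After 24 h of chemical exposure, transfected HepG2 cells carrying PPARγ-Gal4 chimera reporter constructs are lysed for RNA. Reporter transcripts are measured by RT-PCR and capillary electrophoresis with fluorescent labelling, and gain of signal is fitted versus DMSO.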
# [4] = target: human RAR-related Orphan Receptor beta (RORb), RORB (gene 6096) (UniProt Q92753); test: ATG_RORb_TRANS: Attagene TRANS-FACTORIAL HepG2 Assay for human RAR-related Orphan Receptor beta (RORb) (AID 2283010; active = hit-call score of the fitted dose curve at least 0.9, where 1 is the maximum)
# In short: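 HepG2 cells transiently transfected with GAL4-UAS reporter units expressing chimeric NR-Gal4 protein; reporter mRNA measured 24 h after dosing by RT-PCR, 6-FAM labelling and capillary electrophoresis. Gain-of-signal fitted relative to DMSO baseline.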
# [5] = target: Retinoic acid receptor RXR-alpha (Homo sapiens) (UniProt P19793); test: ATG_RXRa_TRANS: Attagene TRANS-FACTORIAL HepG2 Assay for human Retinoid X Receptor alpha (RXRa) (AID 2283012; active = hit-call score of the fitted dose curve at least 0.9, where 1 is the maximum)
# In short: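 HepG2 cells transiently transfected with GAL4-UAS reporter units and chimeric RXRa-Gal4 protein, treated 24 h. Reporter mRNA measured by RT-PCR, fluorescent labelling, HpaI digestion and capillary electrophoresis. Induction fitted against DMSO.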
# [6] = target: human Retinoid X Receptor beta (RXRb), RXRB (gene 6257) (UniProt P28702); test: ATG_RXRb_TRANS: Attagene TRANS-FACTORIAL HepG2 Assay for human Retinoid X Receptor beta (RXRb) (AID 2283013; active = hit-call score of the fitted dose curve at least 0.9, where 1 is the maximum)
# In short: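 HepG2 cells were transiently transfected with multiplexed GAL4-UAS reporters and a chimeric RXRb-Gal4 construct, then exposed for 24 h. Reporter mRNA was quantified by RT-PCR, FAM labeling, HpaI digestion and capillary electrophoresis; gain of signal was scored against DMSO.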
# [7] = read-out: E-selectin (Homo sapiens) (UniProt P16581); test: BSK_3C_Eselectin: BioMAP Diversity Plus: 3C Assay for Eselectin Biomarker Activity (AID 2283015); conditions: primary human endothelial cells (HUVEC); actives raise or lower the signal;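 note: cell surface E-selectin protein quantified by ELISA 24 h after dosing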
# In short: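 ELISA read-out of E-selectin on endothelial monolayers after 24 h chemical treatment. Human umbilical vein primary cells served as the system, with DMSO defining baseline activity for bidirectional fitting.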
# [8] = read-out: Interleukin-1 alpha (IL1a), IL1A (gene 3552); test: BSK_BE3C_IL1a: BioMAP Diversity Plus: BE3C Assay for Interleukin-1 alpha (IL1a) Biomarker Activity (AID 2283016); conditions: primary human bronchial epithelial cells; actives raise or lower the signal
# In short: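 Human primary bronchial epithelial cells, 24 h chemical exposure; IL-1a quantified by ELISA, fitted bidirectionally against DMSO. Cytotoxicity assessed in parallel by SRB total-protein staining at the time of measurement.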
# [9] = read-out: Monocyte Chemoattractant Protein-1 (MCP1), CCL2 (gene 6347); test: BSK_3C_MCP1: BioMAP Diversity Plus: 3C Assay for Monocyte Chemoattractant Protein-1 (MCP1) Biomarker Activity (AID 2283017); conditions: primary human endothelial cells (HUVEC); actives raise or lower the signal
# In short: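 ELISA read-out of MCP-1 from human umbilical vein endothelial cell cultures harvested 24 h post-dosing. Gain or loss of signal was fitted relative to DMSO.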
# [10] = read-out: Monocyte Chemoattractant Protein-1 (MCP1), CCL2 (gene 6347); test: BSK_4H_MCP1: BioMAP Diversity Plus: 4H Assay for Monocyte Chemoattractant Protein-1 (MCP1) Biomarker Activity (AID 2283018); conditions: primary human endothelial cells (HUVEC); actives raise or lower the signal
# In short: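 Human umbilical vein endothelial cells (4H system) exposed to chemicals for 24 h in 96-well format. MCP-1 measured by ELISA; bidirectional fitting against DMSO, with SRB total-protein staining in parallel cultures for cytotoxicity.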
# [11] = read-out: Human Leukocyte Antigen - DR isotype (HLADR), HLA-DRA (gene 3122); test: BSK_3C_HLADR: BioMAP Diversity Plus: 3C Assay for Human Leukocyte Antigen - DR isotype (HLADR) Biomarker Activity (AID 2283019); conditions: primary human endothelial cells (HUVEC); actives raise or lower the signal;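 note: ELISA of cell-surface HLA-DR on HUVEC 24 h after dosing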
# In short: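 ELISA readout of surface HLA-DR on human umbilical vein endothelium, taken 24 h after chemical treatment. Gain- and loss-of-signal were both fitted relative to DMSO.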
# [12] = read-out: Interleukin-8 (IL8), CXCL8 (gene 3576); test: BSK_3C_IL8: BioMAP Diversity Plus: 3C Assay for Interleukin-8 (IL8) Biomarker Activity (AID 2283020); conditions: primary human endothelial cells (HUVEC); actives raise or lower the signal
# In short: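 Primary human umbilical vein endothelial cells were dosed for 24 h. IL-8 was quantified by ELISA and fitted bidirectionally against DMSO. Cytotoxicity was assessed in parallel cultures by SRB staining at 560 nm.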
# [13] = read-out: Monokine induced gamma interferon (MIG), CXCL9 (gene 4283); test: BSK_3C_MIG: BioMAP Diversity Plus: 3C Assay for Monokine induced gamma interferon (MIG) Biomarker Activity (AID 2283021); conditions: primary human endothelial cells (HUVEC); actives raise or lower the signal
# In short: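 HUVEC primary endothelial cultures dosed with chemical; MIG quantified by ELISA at 24 h. Data fitted bidirectionally against DMSO control, with parallel SRB total-protein staining for cytotoxicity.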
# [14] = target: human Vitamin D Receptor (VDR), VDR (gene 7421) (UniProt P11473); test: ATG_VDR_TRANS: Attagene TRANS-FACTORIAL HepG2 Assay for human Vitamin D Receptor (VDR) (AID 2283022; active = hit-call score of the fitted dose curve at least 0.9, where 1 is the maximum)
# In short: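 Steps: transfect HepG2 with GAL4-UAS-driven reporter constructs; dose compounds 24 h; isolate RNA, reverse-transcribe, PCR-amplify with 6-FAM-labelled primer extension and HpaI digestion; quantify fragments by capillary electrophoresis relative to DMSO.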
# [15] = BSK_3C_SRB: Viability Assessment in the BioMAP Diversity Plus: 3C Assay (AID 2283023); conditions: primary human endothelial cells (HUVEC);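 note: fitted both ways against DMSO so a hit may be signal rise or drop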
# In short: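 Absorbance at 560 nm of sulforhodamine B-stained (0.1%) total protein served as a cytotoxicity readout in human umbilical vein endothelial cells, 24 h after chemical treatment. Signal was fitted bidirectionally relative to DMSO.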
# [16] = target: Nuclear receptor subfamily 1 group I member 2 (Homo sapiens) (UniProt O75469); test: ATG_PXR_TRANS: Attagene TRANS-FACTORIAL HepG2 Assay for human Pregnane X Receptor (PXR) (AID 2283008; active = hit-call score of the fitted dose curve at least 0.9, where 1 is the maximum)
# In short: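 Measures mRNA induction of a GAL4-UAS-driven reporter in human HepG2 cells transiently expressing PXR fused to Gal4, following 24 h treatment. DMSO served as negative control and baseline.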
# [17] = target: human Thyroid Receptor alpha (THRa1), THRA (gene 7067) (UniProt P10827); test: ATG_THRa1_TRANS: Attagene TRANS-FACTORIAL HepG2 Assay for human Thyroid Receptor alpha (THRa1) (AID 2283014; active = hit-call score of the fitted dose curve at least 0.9, where 1 is the maximum)
# In short: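 Reporter transcript induction, read by capillary electrophoresis of 6-FAM-labelled RT-PCR products, reflects activity of a transfected THRa1-Gal4 fusion in HepG2 liver cells. Cells were dosed for 24 h; activity was fitted in the positive direction against DMSO.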
# [18] = target: human Retinoic Acid Receptor gamma (RARg), RARG (gene 5916) (UniProt P13631); test: ATG_RARg_TRANS: Attagene TRANS-FACTORIAL HepG2 Assay for human Retinoic Acid Receptor gamma (RARg) (AID 2283009; active = hit-call score of the fitted dose curve at least 0.9, where 1 is the maximum)
# In short: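 HepG2 transiently transfected with GAL4-UAS reporter units and chimeric NR-Gal4 constructs; 24 h compound exposure. Reporter mRNA quantified by RT-PCR, FAM labeling, HpaI digestion and capillary electrophoresis; gain-of-signal versus DMSO.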
# [19] = target: human RAR-related Orphan Receptor gamma (RORg), RORC (gene 6097) (UniProt P51449); test: ATG_RORg_TRANS: Attagene TRANS-FACTORIAL HepG2 Assay for human RAR-related Orphan Receptor gamma (RORg) (AID 2283011; active = hit-call score of the fitted dose curve at least 0.9, where 1 is the maximum)
# In short: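 First, HepG2 liver cells were transfected with GAL4-UAS-driven reporter constructs and the RORg-Gal4 fusion. Next, they were treated with chemical for 24 h. Finally, reporter mRNA was quantified by RT-PCR and capillary electrophoresis, with upward activity fitted against DMSO.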
# human Thyroid Receptor alpha (THRa1), THRA (gene 7067), sequence (P10827 whole entry, looked up, the tested form may be a part): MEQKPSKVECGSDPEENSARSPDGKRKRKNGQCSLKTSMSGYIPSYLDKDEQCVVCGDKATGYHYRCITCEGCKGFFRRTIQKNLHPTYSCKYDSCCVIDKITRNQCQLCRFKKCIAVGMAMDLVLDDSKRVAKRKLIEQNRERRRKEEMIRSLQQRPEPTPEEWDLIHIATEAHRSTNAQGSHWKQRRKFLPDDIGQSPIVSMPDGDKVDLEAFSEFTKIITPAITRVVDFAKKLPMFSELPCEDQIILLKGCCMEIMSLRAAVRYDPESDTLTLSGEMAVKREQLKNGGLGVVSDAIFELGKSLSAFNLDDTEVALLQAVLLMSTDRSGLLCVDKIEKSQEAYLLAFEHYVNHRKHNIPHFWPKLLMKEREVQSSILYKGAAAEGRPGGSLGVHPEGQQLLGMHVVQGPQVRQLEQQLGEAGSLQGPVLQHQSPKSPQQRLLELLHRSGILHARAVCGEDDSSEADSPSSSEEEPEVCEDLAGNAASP
# human Retinoid X Receptor beta (RXRb), RXRB (gene 6257), sequence (P28702 whole entry, looked up, the tested form may be a part): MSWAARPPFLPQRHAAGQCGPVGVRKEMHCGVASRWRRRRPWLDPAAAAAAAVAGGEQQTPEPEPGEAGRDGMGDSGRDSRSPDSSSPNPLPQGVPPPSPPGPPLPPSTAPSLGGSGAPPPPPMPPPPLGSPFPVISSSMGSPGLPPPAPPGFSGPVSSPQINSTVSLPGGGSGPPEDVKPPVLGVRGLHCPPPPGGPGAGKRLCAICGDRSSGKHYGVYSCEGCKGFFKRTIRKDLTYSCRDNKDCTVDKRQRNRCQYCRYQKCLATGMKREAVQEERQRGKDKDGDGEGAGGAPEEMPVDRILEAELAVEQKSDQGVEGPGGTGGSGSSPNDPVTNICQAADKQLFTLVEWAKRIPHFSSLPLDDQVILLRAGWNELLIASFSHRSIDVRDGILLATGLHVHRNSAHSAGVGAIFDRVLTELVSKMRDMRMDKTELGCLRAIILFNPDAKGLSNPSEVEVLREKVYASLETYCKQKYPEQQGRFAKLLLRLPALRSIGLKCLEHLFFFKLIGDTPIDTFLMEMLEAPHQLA
# human RAR-related Orphan Receptor gamma (RORg), RORC (gene 6097), sequence (P51449 whole entry, looked up, the tested form may be a part): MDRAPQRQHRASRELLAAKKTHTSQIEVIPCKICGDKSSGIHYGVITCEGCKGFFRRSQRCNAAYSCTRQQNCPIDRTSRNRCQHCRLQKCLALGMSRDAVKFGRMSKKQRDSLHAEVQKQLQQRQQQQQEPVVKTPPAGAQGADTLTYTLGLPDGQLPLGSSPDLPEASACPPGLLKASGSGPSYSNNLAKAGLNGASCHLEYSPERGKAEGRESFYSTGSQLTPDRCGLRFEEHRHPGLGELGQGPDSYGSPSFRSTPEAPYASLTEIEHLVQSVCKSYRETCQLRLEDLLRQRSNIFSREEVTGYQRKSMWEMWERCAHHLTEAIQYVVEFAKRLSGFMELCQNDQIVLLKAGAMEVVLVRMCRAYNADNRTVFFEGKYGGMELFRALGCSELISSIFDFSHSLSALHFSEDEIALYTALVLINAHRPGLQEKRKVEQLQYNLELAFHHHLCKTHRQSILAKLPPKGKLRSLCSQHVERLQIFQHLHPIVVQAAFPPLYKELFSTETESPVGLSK
# human Vitamin D Receptor (VDR), VDR (gene 7421), sequence (P11473 whole entry, looked up, the tested form may be a part): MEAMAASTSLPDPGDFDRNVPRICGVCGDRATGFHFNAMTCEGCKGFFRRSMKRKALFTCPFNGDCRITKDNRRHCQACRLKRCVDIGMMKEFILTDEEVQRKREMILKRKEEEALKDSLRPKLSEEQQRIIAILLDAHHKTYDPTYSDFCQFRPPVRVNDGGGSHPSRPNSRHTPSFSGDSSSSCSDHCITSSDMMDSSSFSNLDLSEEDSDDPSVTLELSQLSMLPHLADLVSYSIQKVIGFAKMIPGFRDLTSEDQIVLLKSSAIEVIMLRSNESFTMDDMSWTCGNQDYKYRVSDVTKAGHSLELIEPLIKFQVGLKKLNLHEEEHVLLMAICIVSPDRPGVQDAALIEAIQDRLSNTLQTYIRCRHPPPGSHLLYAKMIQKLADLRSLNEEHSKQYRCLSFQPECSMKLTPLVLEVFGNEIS
# Peroxisome proliferator-activated receptor gamma (Homo sapiens), sequence (P37231 whole entry, looked up, the tested form may be a part): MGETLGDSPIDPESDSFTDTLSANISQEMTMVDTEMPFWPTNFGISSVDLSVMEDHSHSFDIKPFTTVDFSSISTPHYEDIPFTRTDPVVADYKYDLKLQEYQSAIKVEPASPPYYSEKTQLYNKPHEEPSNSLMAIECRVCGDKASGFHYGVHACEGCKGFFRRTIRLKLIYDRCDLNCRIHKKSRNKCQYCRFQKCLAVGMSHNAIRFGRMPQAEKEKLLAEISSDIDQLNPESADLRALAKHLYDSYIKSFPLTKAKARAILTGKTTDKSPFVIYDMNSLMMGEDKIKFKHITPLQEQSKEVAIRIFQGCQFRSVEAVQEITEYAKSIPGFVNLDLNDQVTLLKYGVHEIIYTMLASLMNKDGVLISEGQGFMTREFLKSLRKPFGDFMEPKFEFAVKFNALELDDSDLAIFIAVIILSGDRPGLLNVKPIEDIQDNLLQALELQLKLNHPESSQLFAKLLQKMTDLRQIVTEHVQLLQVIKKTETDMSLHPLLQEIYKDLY
# E-selectin (Homo sapiens), sequence (P16581 whole entry, looked up): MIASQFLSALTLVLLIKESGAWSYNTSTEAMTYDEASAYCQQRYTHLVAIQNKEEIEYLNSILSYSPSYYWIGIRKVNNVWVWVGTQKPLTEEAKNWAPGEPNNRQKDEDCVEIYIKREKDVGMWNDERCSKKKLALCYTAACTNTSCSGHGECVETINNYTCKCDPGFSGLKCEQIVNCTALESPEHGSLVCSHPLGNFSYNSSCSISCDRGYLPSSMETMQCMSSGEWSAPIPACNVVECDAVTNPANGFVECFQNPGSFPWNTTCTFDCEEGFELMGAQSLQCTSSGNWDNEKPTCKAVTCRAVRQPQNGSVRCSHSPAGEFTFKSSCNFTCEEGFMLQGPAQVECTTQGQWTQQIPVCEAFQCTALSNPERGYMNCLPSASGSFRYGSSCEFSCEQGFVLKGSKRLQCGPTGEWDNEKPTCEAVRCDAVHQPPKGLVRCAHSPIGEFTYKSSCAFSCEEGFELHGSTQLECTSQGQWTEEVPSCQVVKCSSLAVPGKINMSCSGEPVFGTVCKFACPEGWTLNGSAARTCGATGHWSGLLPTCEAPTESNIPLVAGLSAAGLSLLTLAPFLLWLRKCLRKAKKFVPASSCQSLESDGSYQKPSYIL
# Nuclear receptor subfamily 1 group I member 2 (Homo sapiens), sequence (O75469 whole entry, looked up, the tested form may be a part): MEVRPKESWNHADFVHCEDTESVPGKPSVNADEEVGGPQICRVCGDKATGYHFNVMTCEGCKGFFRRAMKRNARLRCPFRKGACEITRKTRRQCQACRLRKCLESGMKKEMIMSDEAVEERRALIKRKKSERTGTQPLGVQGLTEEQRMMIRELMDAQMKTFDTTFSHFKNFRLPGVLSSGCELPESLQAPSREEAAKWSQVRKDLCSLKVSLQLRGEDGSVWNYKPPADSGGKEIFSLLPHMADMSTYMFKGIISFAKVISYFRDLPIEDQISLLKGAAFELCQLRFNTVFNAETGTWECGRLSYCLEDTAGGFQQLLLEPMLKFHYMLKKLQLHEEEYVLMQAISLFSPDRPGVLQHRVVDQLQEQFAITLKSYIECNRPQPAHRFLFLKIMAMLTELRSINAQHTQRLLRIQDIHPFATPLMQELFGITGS
# human RAR-related Orphan Receptor beta (RORb), RORB (gene 6096), sequence (Q92753 whole entry, looked up, the tested form may be a part): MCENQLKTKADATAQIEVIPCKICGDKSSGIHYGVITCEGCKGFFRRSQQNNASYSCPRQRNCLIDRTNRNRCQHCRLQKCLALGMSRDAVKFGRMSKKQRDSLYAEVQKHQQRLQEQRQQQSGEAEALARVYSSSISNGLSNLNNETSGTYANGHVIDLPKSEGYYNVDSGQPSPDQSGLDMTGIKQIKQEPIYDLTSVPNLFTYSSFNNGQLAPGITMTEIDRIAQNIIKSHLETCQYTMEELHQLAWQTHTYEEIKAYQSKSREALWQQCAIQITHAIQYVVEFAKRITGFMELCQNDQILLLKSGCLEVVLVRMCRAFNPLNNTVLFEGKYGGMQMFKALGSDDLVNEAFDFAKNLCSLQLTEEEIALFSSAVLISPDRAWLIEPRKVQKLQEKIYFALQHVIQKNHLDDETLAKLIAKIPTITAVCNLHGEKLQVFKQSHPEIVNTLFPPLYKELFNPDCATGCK
# Retinoic acid receptor RXR-alpha (Homo sapiens), sequence (P19793 whole entry, looked up, the tested form may be a part): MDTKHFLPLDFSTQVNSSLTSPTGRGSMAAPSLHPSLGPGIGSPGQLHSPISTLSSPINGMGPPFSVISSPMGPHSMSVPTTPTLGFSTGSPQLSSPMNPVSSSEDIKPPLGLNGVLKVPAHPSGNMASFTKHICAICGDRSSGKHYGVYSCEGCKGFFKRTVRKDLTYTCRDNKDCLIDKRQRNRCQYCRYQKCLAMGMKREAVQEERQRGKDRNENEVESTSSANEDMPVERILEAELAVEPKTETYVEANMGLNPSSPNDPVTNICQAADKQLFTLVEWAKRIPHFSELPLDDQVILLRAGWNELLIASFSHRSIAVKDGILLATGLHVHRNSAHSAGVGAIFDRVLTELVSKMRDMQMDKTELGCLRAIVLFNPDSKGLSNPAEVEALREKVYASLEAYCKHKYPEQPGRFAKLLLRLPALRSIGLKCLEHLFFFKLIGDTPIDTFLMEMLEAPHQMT
# human Retinoic Acid Receptor gamma (RARg), RARG (gene 5916), sequence (P13631 whole entry, looked up, the tested form may be a part): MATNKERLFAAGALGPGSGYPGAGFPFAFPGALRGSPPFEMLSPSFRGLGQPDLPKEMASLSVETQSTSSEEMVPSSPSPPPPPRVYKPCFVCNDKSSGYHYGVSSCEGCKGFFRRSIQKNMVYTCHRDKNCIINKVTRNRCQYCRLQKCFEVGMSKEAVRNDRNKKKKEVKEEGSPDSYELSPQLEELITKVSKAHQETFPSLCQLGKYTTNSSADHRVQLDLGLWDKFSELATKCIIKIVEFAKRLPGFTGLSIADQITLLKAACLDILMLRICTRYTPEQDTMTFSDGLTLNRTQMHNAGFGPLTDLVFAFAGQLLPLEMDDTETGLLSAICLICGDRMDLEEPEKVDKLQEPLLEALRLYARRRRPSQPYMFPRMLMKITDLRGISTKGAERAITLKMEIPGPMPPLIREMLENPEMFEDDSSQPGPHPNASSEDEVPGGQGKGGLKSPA
structure (smiles),measurement,setting,value
CC(O)C(F)(F)C(F)(F)F (stereo not given),outcome,[1],inactive
same,outcome,[2],inactive
same,outcome,[3],inactive
same,outcome,[4],inactive
same,outcome,[5],inactive
same,outcome,[6],inactive
same,outcome,[7],inactive
same,outcome,[8],inactive
same,outcome,[9],inactive
same,outcome,[10],inactive
same,outcome,[11],inactive
same,outcome,[12],inactive
same,outcome,[13],inactive
same,outcome,[14],inactive
same,outcome,[15],inactive
c1nc[nH]n1,outcome,[1],inactive
same,outcome,[2],inactive
same,outcome,[3],inactive
same,outcome,[6],inactive
same,outcome,[7],inactive
same,outcome,[8],inactive
same,outcome,[9],inactive
same,outcome,[10],inactive
same,outcome,[11],inactive
same,outcome,[12],inactive
same,outcome,[13],inactive
same,outcome,[14],inactive
same,outcome,[15],inactive
O=C(O)C1C(C(=O)O)C2(Cl)C(Cl)=C(Cl)C1(Cl)C2(Cl)Cl (stereo not given),outcome,[1],inactive
same,outcome,[2],inactive
same,outcome,[16],inactive
same,outcome,[4],inactive
same,outcome,[17],inactive
same,outcome,[7],inactive
same,outcome,[8],inactive
same,outcome,[9],inactive
same,outcome,[10],inactive
same,outcome,[11],inactive
same,outcome,[12],inactive
same,outcome,[13],inactive
same,outcome,[15],inactive
O=[N+]([O-])c1ccc(Cl)c(Cl)c1,outcome,[1],inactive
same,outcome,[2],inactive
same,AC50,[3],16 µM (active)
same,outcome,[18],inactive
same,outcome,[4],inactive
same,outcome,[5],inactive
same,outcome,[6],inactive
same,outcome,[17],inactive
same,outcome,[7],inactive
same,outcome,[8],inactive
same,outcome,[9],inactive
same,outcome,[10],inactive
same,outcome,[11],inactive
same,outcome,[12],inactive
same,outcome,[13],inactive
same,outcome,[15],inactive
COCCOCCO,outcome,[1],inactive
same,outcome,[2],inactive
same,outcome,[7],inactive
same,outcome,[8],inactive
same,outcome,[9],inactive
same,outcome,[10],inactive
same,outcome,[11],inactive
same,outcome,[12],inactive
same,outcome,[13],inactive
same,outcome,[15],inactive
Nc1ccc(Cl)cc1,outcome,[1],inactive
same,AC50,[2],13.2 µM (active)
same,outcome,[3],inactive
same,outcome,[16],inactive
same,outcome,[19],inactive
same,outcome,[5],inactive
same,outcome,[6],inactive
same,outcome,[17],inactive
same,outcome,[7],inactive
same,outcome,[8],inactive
same,outcome,[9],inactive
same,outcome,[10],inactive
same,outcome,[11],inactive
same,outcome,[12],inactive
same,outcome,[13],inactive
same,outcome,[15],inactive
CCCCc1ccccc1,outcome,[1],inactive
same,outcome,[2],inactive
same,outcome,[5],inactive
same,outcome,[17],inactive
same,outcome,[7],inactive
same,outcome,[8],inactive
same,outcome,[9],inactive
same,outcome,[10],inactive
same,outcome,[11],inactive
same,outcome,[12],inactive
same,outcome,[13],inactive
same,outcome,[15],inactive
CCOC(=O)c1ccccc1N,outcome,[3],inactive
same,outcome,[4],inactive
same,outcome,[19],inactive
same,outcome,[17],inactive
same,outcome,[14],inactive
CCOC(=O)c1ccccc1C(=O)OCC,outcome,[1],inactive
same,outcome,[2],inactive
same,outcome,[16],inactive
same,outcome,[19],inactive
same,outcome,[6],inactive
same,outcome,[7],inactive
same,outcome,[8],inactive
same,outcome,[9],inactive
same,outcome,[10],inactive
same,outcome,[11],inactive
same,outcome,[12],inactive
same,outcome,[13],inactive
same,outcome,[14],inactive
same,outcome,[15],inactive
CCOP(=O)(O)C(N)=O,outcome,[3],inactive
same,outcome,[16],inactive
same,outcome,[18],inactive
same,outcome,[19],inactive
same,outcome,[6],inactive
same,outcome,[17],inactive
same,outcome,[14],inactive
Cc1ccc(N)cc1N,outcome,[1],inactive
same,outcome,[2],inactive
same,outcome,[4],inactive
same,outcome,[19],inactive
same,outcome,[5],inactive
same,outcome,[6],inactive
same,outcome,[7],inactive
same,outcome,[8],inactive
same,outcome,[9],inactive
same,outcome,[10],inactive
same,outcome,[11],inactive
same,outcome,[12],inactive
same,outcome,[13],inactive
same,outcome,[15],inactive
COP(N)(=S)OC,outcome,[1],inactive
same,outcome,[2],inactive
same,outcome,[16],inactive
same,outcome,[19],inactive
same,outcome,[5],inactive
same,outcome,[6],inactive
same,outcome,[7],inactive
same,outcome,[8],inactive
same,outcome,[9],inactive
same,outcome,[10],inactive
same,outcome,[11],inactive
same,outcome,[12],inactive
same,outcome,[13],inactive
same,outcome,[14],inactive
same,outcome,[15],inactive
